Mdm2-MdmX inh = human Mdm2/MdmX binding inhibition; 330,000 compounds, 3% hits; SaOS-2 split-luciferase Mdm2/MdmX complementation, luminescence; AID 485346; inhibition, % at 8 µM;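 active means inhibition of at least 50% at 8 µM in the primary screen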
Target sequence (O15151 whole entry, looked up): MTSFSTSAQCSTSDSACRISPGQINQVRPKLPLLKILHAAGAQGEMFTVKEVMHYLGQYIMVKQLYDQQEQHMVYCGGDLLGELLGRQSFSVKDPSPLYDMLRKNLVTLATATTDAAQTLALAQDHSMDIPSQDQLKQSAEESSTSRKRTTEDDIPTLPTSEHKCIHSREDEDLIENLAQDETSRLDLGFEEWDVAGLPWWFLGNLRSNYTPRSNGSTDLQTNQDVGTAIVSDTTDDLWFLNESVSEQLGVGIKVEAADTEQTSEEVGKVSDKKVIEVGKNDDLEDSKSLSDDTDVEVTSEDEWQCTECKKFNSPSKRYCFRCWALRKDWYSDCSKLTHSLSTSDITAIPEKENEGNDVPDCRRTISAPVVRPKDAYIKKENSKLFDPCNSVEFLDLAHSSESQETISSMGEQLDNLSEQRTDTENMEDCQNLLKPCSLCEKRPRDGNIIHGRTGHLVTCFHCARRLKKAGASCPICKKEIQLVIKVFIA
Target sequence (Q00987 whole entry, looked up): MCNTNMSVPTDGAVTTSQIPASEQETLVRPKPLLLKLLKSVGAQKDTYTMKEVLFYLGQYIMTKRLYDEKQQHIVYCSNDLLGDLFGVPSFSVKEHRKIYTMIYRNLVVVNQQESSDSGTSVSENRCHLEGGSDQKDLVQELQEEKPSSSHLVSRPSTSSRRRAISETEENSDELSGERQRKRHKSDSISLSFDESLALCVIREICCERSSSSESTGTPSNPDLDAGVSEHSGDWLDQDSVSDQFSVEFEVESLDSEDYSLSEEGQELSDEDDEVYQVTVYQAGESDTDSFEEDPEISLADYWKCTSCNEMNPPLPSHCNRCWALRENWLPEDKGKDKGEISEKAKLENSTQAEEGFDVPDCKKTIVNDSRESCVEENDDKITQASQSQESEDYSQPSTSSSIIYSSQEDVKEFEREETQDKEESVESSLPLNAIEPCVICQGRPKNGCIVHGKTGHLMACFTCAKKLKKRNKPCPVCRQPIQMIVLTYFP
697 NFkB inh = inhibitors of the PMA/ionomycin-induced NF-kB reporter in 697 B cells. AID 435022. 697 B-cell NF-kB luciferase reporter, 16 h. 330,000 compounds, 0.33% hits. inhibition, % at 4 µM; in the data active means inhibition above about 35%
CSC inhib = cancer stem cell inhibition; cancer stem cell-like cells viability, luminescence; inhibition, % at 7.5 µM; 300,000 compounds, 1.1% hits; in the data active means inhibition above about 75%; inconclusive means no clear call, values can overlap the other calls; tested in HMLE shEcad cells
Beta cell apopt = beta cell apoptosis inhibition. INS-1E cytokine-induced death, ATP luminescence, 48 h; percent of positive-control rescue, neutral wells zero. protection from apoptosis, % (concentration not given with the values). 300,000 compounds, 0.8% hits;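 active means Every replicate reaches about 75%, or at least half do and their mean reaches it too, limit read from the data; inconclusive means At least half of replicates reach the limit but their mean does not; inactive means Under half of replicates reach the limit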;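 further: 0% = cytokine-treated negative control wells and 100% = positive control rescue; higher means more ATP so stronger rescue from cytokine killing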
Jurkat NFkB inh = lowers PMA/ionomycin-induced NF-kB signal in Jurkat cells | PMA/ionomycin-induced NF-kB luciferase reporter, luminescence | inhibition, % at 4 µM | 330,000 compounds, 0.53% hits; in the data active means inhibition above about 50%
Gli-Sufu block = Gli-Sufu pathway antagonism | Sufu-KO-LIGHT fibroblasts, Gli luciferase reporter luminescence | inhibition, % at 5 µM | 340,000 compounds, 0.74% hits | AID 588413;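 active means inhibition above about 55%, limit read from the data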;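 further: 0% = DMSO-treated cells and 100% = wells with medium but no cells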
Mdm2-MdmX conf = human Mdm2/MdmX binding inhibition, confirmed; shares compounds with Mdm2-MdmX inh; inhibition, % at 8 µM; AID 489028; 10,000 compounds, 55% hits; luminescent assay; in the data active means inhibition above about 40%
Full FLuc ctr = full-length luciferase inhibition in Mdm2/MdmX counter-screen; shares compounds with Mdm2-MdmX inh; SaOS-2 full-length luciferase counterscreen, luminescence; inhibition, % at 8 µM; 6,200 compounds, 77% hits;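 active means mean inhibition at 8 µM reaching about 37%, which flags the compound as non-specific, limit read from the data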;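 further: p53-null SaOS-2 cells with luciferase driven by a doxycycline-inducible promoter; compound on cells about two nights before reading with doxycycline added after day one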
The depositor's hits bear a star; ? = inconclusive; / = no result given; + = active, no number; ! = not active in a repeat. Only some compounds are listed: those with a hit (about 4.5% of all), similar ones and a draw of the others.

SMILES	Mdm2-MdmX inh	697 NFkB inh	CSC inhib	Beta cell apopt	Jurkat NFkB inh	Gli-Sufu block	Mdm2-MdmX conf	Full FLuc ctr
O=C(Cc1ccccn1)c1ccc(Cl)cc1	-47	-64	-1	-7	-53	-68	/	/
COc1cccc(C(=O)NCCS(=O)(=O)NCCCc2ccccc2)c1	13	-2	-3	-5	19	-3	/	/
CCN1C(=O)[C@H]2[C@@H](c3ccc(-c4ccc(F)cc4)c(OC)c3)N[C@@](Cc3ccccc3)(C(=O)OC)[C@H]2C1=O	58*	28	/	8	0	-5	19	/
COc1ccc(OCC(=O)OCC(=O)NC2CCCCC2C)cc1 (stereo not drawn)	-14	26	/	-7	10	-2	/	/
Cc1nn(Cc2ccc(F)cc2)c2sc(C(=O)Nc3ccccc3N3CCOCC3)cc12	11	16	27	/	23	1	/	/
Cc1cc(C(=O)NNC(=S)NC2CCCCC2)cs1	-31	-60	-3	1	-55	10	/	/
COc1cccc(OC)c1OCCCN1CCC(Cc2ccccc2)CC1	16	2	31	3	16	38	/	/
CC[n+]1c(/C=C2/C=C(C)CC(C)C2)sc2ccccc21 (stereo not drawn)	11	-15	11	19	-16	30	/	/
CC(=O)c1ccc(OCC(=O)N(C2CCCCC2)C2CCS(=O)(=O)C2)cc1 (stereo not drawn)	7	26	-3	-3	6	4	/	/
Cc1ccc(C(NC(=O)C2CCCCC2)c2c(O)ccc3ccccc23)cc1 (stereo not drawn)	80*	10	54	41	-7	-16	61*	49*
N#C/C(C(=O)NCc1ccccc1)=C1/N=C(NC(=O)c2ccco2)c2ccccc21	65*	2	15	-2	-15	1	10	/
Cc1ccc(C(O)(C(=O)NNc2ccc3ccccc3n2)c2ccc(C)cc2)cc1	51*!	10	-16	12	17	-10	27	/
Cc1ccc(S(=O)(=O)N(C)C[C@@H]2Oc3ccc(NS(C)(=O)=O)cc3CC(=O)N([C@H](C)CO)C[C@@H]2C)cc1	-18	-3	-15	5	4	-7	/	/
CNc1nc(SC)nc2ccccc12	5	11	-12	0	8	-6	/	/
CCC(CC)Nc1ccc(C(CC(N)=O)NC(=O)Cc2cccc3ccccc23)cc1[N+](=O)[O-] (stereo not drawn)	1	20	18	-6	10	1	/	/
C=C1c2cccc(C(F)(F)F)c2O[C@H](C(=O)OCC)[C@H]1OC	-1	-3	/	/	/	-12	/	/
CCCCCc1cc(=O)oc2c(C(CCN3CCCC(C)C3)c3cc(OC)c(OC)c(OC)c3)c(OC)cc(OC)c12 (stereo not drawn)	100*	6	102*	110*	24	6	52*	43*
O=C(Nc1nc(-c2ccccn2)cs1)c1cc2ccccc2o1	52*	-21	47	2	-20	-35	55*	53*
Cc1cccc(NC(=O)c2nc[nH]c2C(=O)Nc2ccccc2[N+](=O)[O-])c1	51*	-4	13	9	20	3	30	/
CCC(C(=O)NC(C)(C)C)N(Cc1ccco1)C(=O)CNS(=O)(=O)c1ccc(OC)cc1 (stereo not drawn)	-20	11	/	-4	7	22	/	/
Cc1ccc(C)c(SCC(=O)NCC(c2ccco2)N2CCCCC2)c1 (stereo not drawn)	6	-37	3	-1	9	13	/	/
Fc1ccc(-c2nc(-c3cccs3)[nH]c2-c2ccc(F)cc2)cc1	52*	11	16	11	-7	11	40	79*
CCC(Oc1ccccc1)C(=O)Nc1ccc(S(=O)(=O)Nc2cc(C)on2)cc1 (stereo not drawn)	-5	16	/	-7	15	17	/	/
C/C(=C\[C@@H](NP(=O)(c1ccccc1)c1ccccc1)c1ccccc1)CO[Si](c1ccccc1)(c1ccccc1)C(C)(C)C	76*	11	41	14	14	7	10	/
COc1ccccc1C(=O)NCCOc1ccc(C(C)(C)C)cc1	15	-7	12	4	21	-5	/	/
SMILES	Mdm2-MdmX inh	697 NFkB inh	CSC inhib	Beta cell apopt	Jurkat NFkB inh	Gli-Sufu block	Mdm2-MdmX conf	Full FLuc ctr
Cc1cc(C)c(S(=O)(=O)N2CCOC2CNC(=O)C(=O)NCCCN2CCOCC2)c(C)c1 (stereo not drawn)	11	21	-19	1	-2	5	/	/
COc1cc(/C=C/C(=O)OC(C)C(=O)NC2CCCCC2C)cc(Cl)c1OC (stereo not drawn)	27	5	1	5	2	-3	/	/
OCCN1CCN(c2ncnc3c2c(-c2ccccc2)cn3-c2ccc(Br)cc2)CC1	55*	16	27	5	14	5	24	/
Cn1c(=O)c(C#N)c(-c2ccc(F)cc2)c2cc(C(=O)c3cc(Cl)cc(Cl)c3O)cnc21	83*	5	124*	28	1	4	87*	30
CC1CCC(NC(=O)C2CCC(CNS(=O)(=O)c3cccc4nsnc34)CC2)CC1 (stereo not drawn)	56*	9	-3	2	18	16	-5	/
C=CCc1cccc(/C=N/NC(=O)CNc2cccc3ccccc23)c1O	71*	7	64	/	-2	-3	66*	39*
Cc1ccc(N2CC(C(=O)Nc3nccs3)CC2=O)cc1Cl (stereo not drawn)	84*	12	57	35	14	-100	69*	+
N=c1n(Cc2ccc(Cl)cc2)c2ccccc2n1CC(O)COc1ccccc1 (stereo not drawn)	88*	-13	3	8	19	53	37	88*
Cc1sc2nc(SCC(=O)NCc3ccco3)n(C)c(=O)c2c1C	28	4	6	-2	23	-4	/	/
Cc1sc2ncnc(Sc3nnnn3-c3ccccc3)c2c1C	88*	-32	52	4	2	13	48*	7
CCOc1cc(CNCCCN2CCOCC2)cc(Br)c1OCc1ccccc1Cl	92*	-5	-5	17	20	34	34	52*
N/C(=N\OC(=O)c1cc(Cl)ccc1Cl)c1ccccn1	-96	-97	0	5	-76	-82	/	/
COc1cc(-c2cc(-c3ccc(F)cc3)nc(N)c2C#N)ccc1O	71*	0	/	-1	14	18	52*	56*
c1ccc([C@H]2CNCCN2CCc2cccc3ccccc23)cc1	57*	14	25	-3	11	1	22	/

Screening results from PubChem BioAssay.
